The list is not random: actives were taken first. Their share in the collection is about 3.8%.
proKLK7 act: activates the human kallikrein-7 zymogen. P49862. purified proKLK7, EDANS-DABCYL substrate fluorescence; 100% is mature enzyme control, 0% vehicle. activation, % at 7 µM. 370,000 tested, 0.9% active;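 active means activation above the mean of all tested compounds plus 3 SD, computed per campaign excluding outliers beyond control limits, cut at about 13% in these data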
Target sequence (P49862 whole entry, looked up): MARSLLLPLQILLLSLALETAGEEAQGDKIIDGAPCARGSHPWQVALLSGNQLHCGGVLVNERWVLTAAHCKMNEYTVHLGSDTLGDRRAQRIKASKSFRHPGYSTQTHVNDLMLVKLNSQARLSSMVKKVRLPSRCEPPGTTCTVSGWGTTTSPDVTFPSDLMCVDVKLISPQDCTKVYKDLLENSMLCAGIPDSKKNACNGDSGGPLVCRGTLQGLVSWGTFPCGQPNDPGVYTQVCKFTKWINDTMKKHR
rRNA inh HTS: inhibits bacterial ribosomal RNA function over humanized ribosomes; AID 720706; GFP signal change (wild-type ribosome), % (no concentration beside the values); 350,000 tested, 1.6% active; E. coli WT GFP vs humanized-ribosome RFP mutants, fluorescence, 24 h; active compounds read low; DMSO median 0, no signal -100;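 active means significant combined selectivity score with lowered wild-type GFP, culture density cut under 30%, mutant RFP and density less affected; inactive means any of these conditions unmet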
ADAM17 inh: ADAM17 inhibition, QFRET primary screen; 370,000 tested, 0.83% active; recombinant ADAM17, EDANS/DABCYL FRET peptide cleavage; inhibition, % at 6.95 µM;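 active means inhibition above the mean of compounds lying between control limits plus 3 SD, set per campaign, cut at about 8.5% in these data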
ADAM10 inh: inhibits human ADAM10; O14672; recombinant ADAM10, EDANS/DABCYL FRET peptide cleavage, 3 h; inhibition, % at 7 µM; 370,000 tested, 0.62% active;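 active means inhibition above a per-campaign cutoff equal to the mean of compounds falling between control-based bounds plus 3 SD, cut at about 20% in these data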
FGF22 binding: shifts melting point of recombinant human FGF22. Q9HCT0. recombinant FGF22 thermal shift, SYPRO orange fluorescence; percent of sucrose octasulfate shift, DMSO zero. activity (Tm shift, normalised), % at 9.99 µM. 340,000 tested, 1.5% active;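 active means mean Tm shift, scaled 0 neutral to 100 positive control, at about 1.3% or above, every replicate too, limit read from the data; inconclusive means no clear call, values can overlap the other calls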
Target sequence (Q9HCT0 whole entry, looked up): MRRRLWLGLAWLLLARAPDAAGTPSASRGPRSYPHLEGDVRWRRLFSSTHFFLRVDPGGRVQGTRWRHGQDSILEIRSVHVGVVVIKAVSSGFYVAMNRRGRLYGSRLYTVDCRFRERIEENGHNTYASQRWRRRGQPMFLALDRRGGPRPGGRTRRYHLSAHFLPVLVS
AID977621: wild-type E. coli growth inhibition versus H69 humanized strain – H69 mutant RFP, wild-type GFP, cherry-pick, dose response. shares compounds with rRNA inh HTS. fluorescence, 24 h. activity change, negative = inhibition at 50 µM. 1,900 tested, under 10 active. AID 977621;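 active means Wild-type ribosome reporter drop at least double the humanized mutant ribosome reporter drop, growth loss under a set limit; inconclusive means no clear call, values can overlap the other calls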;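 further: wild-type GFP and H69 mutant RFP strains grown together 50/50 in each well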
AID977628: growth of wild-type and h24-humanized E. coli strains – h24 mutant RFP vs wild-type GFP, cherry-pick, dose response; E. coli WT GFP strain growth, fluorescence, 24 h; AID 977628; activity change, negative = inhibition at 50 µM; shares compounds with rRNA inh HTS; 1,900 tested, under 10 active;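 active means compound lowering the normal-ribosome reporter at least twice as much as the humanized-ribosome reporter, growth loss under a set limit; inconclusive means no clear call, values can overlap the other calls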;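 further: wild-type GFP and h24 humanized RFP strains co-cultured 1 to 1 per well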
Large screens that a line does not name were inactive (follow-up assays come after a bar, where shown).

O=C1N2c3ccccc3CCc3cccc(c32)C1(O)C(F)(F)F (centres undefined)	rRNA inh HTS -16.7 | AID977621 inactive
CCn1c(CNC(=O)c2ccccc2F)cc2cc(C)ccc21	rRNA inh HTS -20.4 | AID977621 inconclusive
COC(=O)c1ccc2nc(-c3ccccc3)c(Cc3cccc(F)c3)n2c1	none
Cn1nc(C(=O)Nc2cccc(S(=O)(=O)N3CCCCC3)c2)c2ccccc2c1=O	rRNA inh HTS -17.1 | AID977621 inactive | AID977628 inactive
NS(=O)(=O)c1ccc(NC(=O)CCC(=O)O)cc1	rRNA inh HTS -11.0 | AID977621 inactive | AID977628 inconclusive
CC(C)CN(C(=O)c1cc([N+](=O)[O-])cc([N+](=O)[O-])c1)C1CCS(=O)(=O)C1 (centres undefined)	rRNA inh HTS -16.4 | AID977621 inactive | AID977628 inactive
C[C@@H]1CN([C@H](C)CO)C(=O)Cc2cc(NS(=O)(=O)c3cccs3)ccc2O[C@H]1CN(C)Cc1ccc(C(=O)O)cc1	none (no result: proKLK7 act, ADAM17 inh, ADAM10 inh)
COC(=O)c1ccc2nc(-c3ccco3)c(Cc3ccc(C)cc3)n2c1	rRNA inh HTS -28.9 | AID977621 inactive | AID977628 inconclusive
Cc1ccc(Cc2c(-c3cccc(Br)c3)nc3ccc(C)cn23)cc1	rRNA inh HTS -26.8 | AID977621 inactive | AID977628 inactive
COc1ccc(OC)c(NC(=O)/C=C/c2ccccc2[N+](=O)[O-])c1	none (no result: rRNA inh HTS, FGF22 binding)
O=C(c1cccc2ccccc12)C1CCCN(C(=O)CCc2cnccn2)C1 (centres undefined)	rRNA inh HTS -21.1 | AID977621 inactive | AID977628 inactive
O=C(COC(=O)CNC(=O)c1ccc(F)cc1)Nc1cccc(S(=O)(=O)N2CCCC2)c1	rRNA inh HTS -18.2 | AID977621 inactive | AID977628 inactive
O=S1(=O)N[C@H](Cc2ccccc2)COc2cccc(N3CCC[C@H]3CO)c21	rRNA inh HTS -21.5 | AID977621 inactive
C[C@H](CO)N1C[C@H](C)[C@@H](CN(C)Cc2ccc(C(=O)Nc3ccccc3N)cc2)OCCCC[C@H](C)Oc2ccc(N(C)C)cc2C1=O	none (no result: proKLK7 act, ADAM17 inh, ADAM10 inh, FGF22 binding)
Cc1ccc2oc(C(=O)N(C)Cc3ccc(C)o3)c(C)c2c1	rRNA inh HTS -29.8 | AID977621 inactive | AID977628 inactive
Cc1ccc(OCC(O)CN2CCN(c3ccccn3)CC2)c(C)c1 (centres undefined)	rRNA inh HTS -17.3 | AID977628 inconclusive
C[C@@H]1CN([C@H](C)CO)C(=O)Cc2cc(NC(=O)Nc3ccc(F)cc3)ccc2O[C@@H]1CN(C)C	none (no result: proKLK7 act, ADAM17 inh, ADAM10 inh)
C=CCn1c(SCc2n[nH]c(=S)n2-c2ccccc2)nnc1-c1ccccc1	rRNA inh HTS -21.5 | AID977628 inconclusive
CCN(CC)S(=O)(=O)c1cccc(NC(=O)CNc2cccc(S(=O)(=O)N3CCCC3)c2)c1	rRNA inh HTS -23.1 | AID977621 inactive
C[C@H]1CN([C@@H](C)CO)S(=O)(=O)c2ccc(C#CC3CC3)cc2O[C@H]1CN(C)C(=O)Nc1cc(F)ccc1F	none (no result: proKLK7 act, ADAM17 inh, ADAM10 inh, FGF22 binding)
CC(C)NC(=O)N1C[C@H]2[C@@H](c3ccccc31)[C@H](CO)N2C(=O)c1ccncc1	none (no result: proKLK7 act, ADAM17 inh, ADAM10 inh)
CCCN(CCC)CCNC(=O)c1cc2c(-c3ccc(Cl)cc3)nn(C)c2s1	none
COC(=O)C1CCCCN1C(=O)c1cc(COc2cccc3cccnc23)on1 (centres undefined)	none
CC(=O)CSc1ccc(-c2nc3ccccc3[nH]2)cn1	rRNA inh HTS -23.7 | AID977621 inactive | AID977628 inactive
Cc1cccc(C(=O)NCC(=O)NCCSc2ccc(Br)cc2)c1	rRNA inh HTS -22.3 | AID977621 inactive
Cc1ccccc1NC(=O)COC(=O)CCc1c[nH]c2ccccc12	none
COc1ccc2c3c(n(C)c2c1)[C@H](CO)NCC31CCN(S(=O)(=O)c2cccc(F)c2)CC1	none (no result: proKLK7 act, ADAM17 inh, ADAM10 inh)
O=C(O)[C@@H]1[C@@H](CO)[C@@H]2Cn3c(ccc(-c4ccc(F)cc4)c3=O)[C@@H]2N1C(=O)Nc1ccccc1	none (no result: proKLK7 act, ADAM17 inh, ADAM10 inh, FGF22 binding)
O=C(C[C@@H]1CC[C@@H]2[C@H](COC[C@H](O)CN2C(=O)Nc2ccc(Cl)cc2)O1)N1CCCCC1	rRNA inh HTS -21.9 (no result: proKLK7 act, ADAM17 inh, ADAM10 inh) | AID977628 inconclusive
COC(=O)CSc1nc(C)cc(C(F)(F)F)c1C#N	none (no result: rRNA inh HTS, FGF22 binding)
OC[C@@H]1[C@@H](c2ccc(F)cc2)C(c2ccccc2)=NN1c1ccccc1	none
Cc1ccc(NC(=O)c2c(C)noc2-c2snnc2C)cc1	rRNA inh HTS -21.9 | AID977628 inconclusive
CSc1cccc(NC(=O)CCc2ccccc2)c1	rRNA inh HTS -29.2 (no result: FGF22 binding) | AID977621 inactive | AID977628 inactive
COc1cc(C#N)ccc1OCC(=O)Nc1cccc(S(=O)(=O)N2CCCC2)c1	rRNA inh HTS -25.9 | AID977628 inactive
C/C(=N\Nc1ccc(S(=O)(=O)Nc2ccccc2)cc1[N+](=O)[O-])c1ccncc1	none
CCOc1ccccc1N1CC(C(=O)Nc2cccc(S(=O)(=O)N3CCCCC3)c2)CC1=O (centres undefined)	rRNA inh HTS -20.5 | AID977621 inactive | AID977628 inconclusive
O=C(NCc1ccccc1Cl)c1ccc2c(c1)SC1=NS(=O)(=O)CCN12	rRNA inh HTS -20.3 | AID977621 inactive | AID977628 inactive
Cc1noc(C)c1NC(=O)N(C)C[C@H]1Oc2ccc(NC(=O)Nc3ccc(F)cc3)cc2CC(=O)N([C@H](C)CO)C[C@H]1C	none (no result: proKLK7 act, ADAM17 inh, ADAM10 inh)
CC[C@]12c3[nH]c4ccc(OC)cc4c3CCN1C(=O)C(CC(=O)NCCCOC)C[C@@H]2C(=O)N1CCN(C(=O)c2ccco2)CC1 (some centres undefined)	none
O=C(CSc1ccccc1)Nc1cccc(NC(=O)c2ccco2)c1	rRNA inh HTS -20.9 | AID977621 inconclusive
COc1cccc(NC(=O)N[C@@H]2C=C[C@@H](CC(=O)N3CCCCC3)O[C@H]2CO)c1	none (no result: proKLK7 act, ADAM17 inh, ADAM10 inh)
COC(=O)c1ccc2nc(-c3ccc(OC)c(OC)c3)c(Cc3ccc(C)cc3)n2c1	rRNA inh HTS -15.2 | AID977621 inactive
CCOc1ncccc1C(=O)OCC(=O)NCCCc1ccccc1	rRNA inh HTS -20.9 | AID977621 inactive | AID977628 inactive
Cc1cccc(OCCC(=O)Nc2ccc(F)c(F)c2)c1	rRNA inh HTS -41.3 (no result: FGF22 binding) | AID977621 inactive
COc1ccccc1C(C(C(=O)c1ccccc1)N1CCOCC1)N1CCOCC1 (centres undefined)	rRNA inh HTS -14.4 | AID977621 inactive | AID977628 inconclusive
CCOc1ccc(OCC(=O)OCC(=O)Nc2ccccc2C#N)cc1	none
S=c1nc(-c2cccc(Br)c2)[nH][nH]1	rRNA inh HTS -20.2 | AID977621 inactive | AID977628 inactive
Nc1nc(N)nc(-c2cccc(Br)c2)n1	none

High-throughput results (PubChem BioAssay)
